# Reference: the supplement of paper PMC10849652
# Of roughly 7,900 targets only a part is listed; those with a hit were picked by preference. About 0.6% of all pairs of compound and target were hits. A number with no mark means an inactive call.
# Columns and labels:
# Test in all cases: log2 fold change, soluble protein after heating vs DMSO (PISA); higher = thermal stabilisation; K562 cells, 10 uM, 30 min; active = over 0.2 and 3.5 SD of the protein, either way, in both replicates (recomputed)
# [1] = compound: NC(=O)Nc1cc(-c2cccc(F)c2)sc1C(=O)N[C@H]1CCCNC1
# Procedure, shortened: (§1)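 For each measurement, 10 μM compound was applied for 30 min to K562 cells at 2×10^6 cells/mL. Aliquots were heated for 3 min across 48°C-58°C, pooled, and extracted in PBS with 0.5% NP-40 at 4°C; the supernatant after 21,000xg for 90 min was soluble protein. This was quantified by TMTpro 16plex LC-MS/MS with channel sums equalised, and thermal stability was reported relative to control samples from duplicates, on a log2 fold-change scale.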
# [2] = compound: NC(=O)c1cnc(N[C@@H]2CCCC[C@@H]2N)nc1Nc1cccc(-n2nccn2)c1
# Procedure, shortened: as §1
# [3] = compound: NC1(c2ccc(-c3nc4ccn5c(=O)[nH]nc5c4cc3-c3ccccc3)cc2)CCC1
# Procedure, shortened: as §1
# [4] = compound: NCC(=O)Nc1ccc(-n2nc(C(F)(F)F)cc2-c2ccc3c(ccc4ccccc43)c2)cc1
# Procedure, shortened: as §1
# entinostat = compound: Nc1ccccc1NC(=O)c1ccc(CNC(=O)OCc2cccnc2)cc1 [entinostat]
# Procedure, shortened: as §1
# vorinostat = compound: O=C(CCCCCCC(=O)Nc1ccccc1)NO [vorinostat]
# Procedure, shortened: as §1
# silmitasertib = compound: O=C(O)c1ccc2c(c1)nc(Nc1cccc(Cl)c1)c1ccncc12 [silmitasertib]
# Procedure, shortened: as §1
# [5] = compound: O=C1NC(=O)C(c2cnc3ccccn23)=C1c1cn2c3c(cc(F)cc13)CN(C(=O)N1CCCCC1)CC2
# Procedure, shortened: as §1
# citarinostat = compound: O=C(CCCCCCNC(=O)c1cnc(N(c2ccccc2)c2ccccc2Cl)nc1)NO [citarinostat]
# Procedure, shortened: as §1
# [6] = compound: c1cc(OCCN2CCCCC2)cc(-c2n[nH]c3ccc(-c4nnc[nH]4)cc23)c1
# Procedure, shortened: as §1
# entospletinib = compound: c1cn2cc(-c3ccc4cn[nH]c4c3)nc(Nc3ccc(N4CCOCC4)cc3)c2n1 [entospletinib]
# Procedure, shortened: as §1
# Sequence of UniProt O43529 (O43529 whole entry, looked up): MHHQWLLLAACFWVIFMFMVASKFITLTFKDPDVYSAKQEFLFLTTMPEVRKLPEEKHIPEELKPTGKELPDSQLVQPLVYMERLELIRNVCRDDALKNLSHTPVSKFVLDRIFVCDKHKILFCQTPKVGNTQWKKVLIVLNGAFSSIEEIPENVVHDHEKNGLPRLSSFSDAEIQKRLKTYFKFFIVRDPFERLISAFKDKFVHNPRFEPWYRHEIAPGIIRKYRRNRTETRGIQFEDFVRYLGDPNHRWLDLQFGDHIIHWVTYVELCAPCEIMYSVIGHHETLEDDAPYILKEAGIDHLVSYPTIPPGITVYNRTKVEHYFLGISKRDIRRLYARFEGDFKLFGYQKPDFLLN
# Sequence of UniProt P06493 (P06493 whole entry, looked up): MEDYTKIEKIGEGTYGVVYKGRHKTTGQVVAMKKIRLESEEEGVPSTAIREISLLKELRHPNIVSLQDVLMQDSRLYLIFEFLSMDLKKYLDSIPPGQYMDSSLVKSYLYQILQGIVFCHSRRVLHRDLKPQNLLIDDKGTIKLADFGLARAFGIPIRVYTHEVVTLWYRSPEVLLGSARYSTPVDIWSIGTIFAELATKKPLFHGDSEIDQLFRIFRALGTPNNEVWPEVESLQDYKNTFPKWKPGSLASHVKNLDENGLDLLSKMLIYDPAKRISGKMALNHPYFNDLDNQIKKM
# Sequence of UniProt Q02224 (Q02224 whole entry, looked up): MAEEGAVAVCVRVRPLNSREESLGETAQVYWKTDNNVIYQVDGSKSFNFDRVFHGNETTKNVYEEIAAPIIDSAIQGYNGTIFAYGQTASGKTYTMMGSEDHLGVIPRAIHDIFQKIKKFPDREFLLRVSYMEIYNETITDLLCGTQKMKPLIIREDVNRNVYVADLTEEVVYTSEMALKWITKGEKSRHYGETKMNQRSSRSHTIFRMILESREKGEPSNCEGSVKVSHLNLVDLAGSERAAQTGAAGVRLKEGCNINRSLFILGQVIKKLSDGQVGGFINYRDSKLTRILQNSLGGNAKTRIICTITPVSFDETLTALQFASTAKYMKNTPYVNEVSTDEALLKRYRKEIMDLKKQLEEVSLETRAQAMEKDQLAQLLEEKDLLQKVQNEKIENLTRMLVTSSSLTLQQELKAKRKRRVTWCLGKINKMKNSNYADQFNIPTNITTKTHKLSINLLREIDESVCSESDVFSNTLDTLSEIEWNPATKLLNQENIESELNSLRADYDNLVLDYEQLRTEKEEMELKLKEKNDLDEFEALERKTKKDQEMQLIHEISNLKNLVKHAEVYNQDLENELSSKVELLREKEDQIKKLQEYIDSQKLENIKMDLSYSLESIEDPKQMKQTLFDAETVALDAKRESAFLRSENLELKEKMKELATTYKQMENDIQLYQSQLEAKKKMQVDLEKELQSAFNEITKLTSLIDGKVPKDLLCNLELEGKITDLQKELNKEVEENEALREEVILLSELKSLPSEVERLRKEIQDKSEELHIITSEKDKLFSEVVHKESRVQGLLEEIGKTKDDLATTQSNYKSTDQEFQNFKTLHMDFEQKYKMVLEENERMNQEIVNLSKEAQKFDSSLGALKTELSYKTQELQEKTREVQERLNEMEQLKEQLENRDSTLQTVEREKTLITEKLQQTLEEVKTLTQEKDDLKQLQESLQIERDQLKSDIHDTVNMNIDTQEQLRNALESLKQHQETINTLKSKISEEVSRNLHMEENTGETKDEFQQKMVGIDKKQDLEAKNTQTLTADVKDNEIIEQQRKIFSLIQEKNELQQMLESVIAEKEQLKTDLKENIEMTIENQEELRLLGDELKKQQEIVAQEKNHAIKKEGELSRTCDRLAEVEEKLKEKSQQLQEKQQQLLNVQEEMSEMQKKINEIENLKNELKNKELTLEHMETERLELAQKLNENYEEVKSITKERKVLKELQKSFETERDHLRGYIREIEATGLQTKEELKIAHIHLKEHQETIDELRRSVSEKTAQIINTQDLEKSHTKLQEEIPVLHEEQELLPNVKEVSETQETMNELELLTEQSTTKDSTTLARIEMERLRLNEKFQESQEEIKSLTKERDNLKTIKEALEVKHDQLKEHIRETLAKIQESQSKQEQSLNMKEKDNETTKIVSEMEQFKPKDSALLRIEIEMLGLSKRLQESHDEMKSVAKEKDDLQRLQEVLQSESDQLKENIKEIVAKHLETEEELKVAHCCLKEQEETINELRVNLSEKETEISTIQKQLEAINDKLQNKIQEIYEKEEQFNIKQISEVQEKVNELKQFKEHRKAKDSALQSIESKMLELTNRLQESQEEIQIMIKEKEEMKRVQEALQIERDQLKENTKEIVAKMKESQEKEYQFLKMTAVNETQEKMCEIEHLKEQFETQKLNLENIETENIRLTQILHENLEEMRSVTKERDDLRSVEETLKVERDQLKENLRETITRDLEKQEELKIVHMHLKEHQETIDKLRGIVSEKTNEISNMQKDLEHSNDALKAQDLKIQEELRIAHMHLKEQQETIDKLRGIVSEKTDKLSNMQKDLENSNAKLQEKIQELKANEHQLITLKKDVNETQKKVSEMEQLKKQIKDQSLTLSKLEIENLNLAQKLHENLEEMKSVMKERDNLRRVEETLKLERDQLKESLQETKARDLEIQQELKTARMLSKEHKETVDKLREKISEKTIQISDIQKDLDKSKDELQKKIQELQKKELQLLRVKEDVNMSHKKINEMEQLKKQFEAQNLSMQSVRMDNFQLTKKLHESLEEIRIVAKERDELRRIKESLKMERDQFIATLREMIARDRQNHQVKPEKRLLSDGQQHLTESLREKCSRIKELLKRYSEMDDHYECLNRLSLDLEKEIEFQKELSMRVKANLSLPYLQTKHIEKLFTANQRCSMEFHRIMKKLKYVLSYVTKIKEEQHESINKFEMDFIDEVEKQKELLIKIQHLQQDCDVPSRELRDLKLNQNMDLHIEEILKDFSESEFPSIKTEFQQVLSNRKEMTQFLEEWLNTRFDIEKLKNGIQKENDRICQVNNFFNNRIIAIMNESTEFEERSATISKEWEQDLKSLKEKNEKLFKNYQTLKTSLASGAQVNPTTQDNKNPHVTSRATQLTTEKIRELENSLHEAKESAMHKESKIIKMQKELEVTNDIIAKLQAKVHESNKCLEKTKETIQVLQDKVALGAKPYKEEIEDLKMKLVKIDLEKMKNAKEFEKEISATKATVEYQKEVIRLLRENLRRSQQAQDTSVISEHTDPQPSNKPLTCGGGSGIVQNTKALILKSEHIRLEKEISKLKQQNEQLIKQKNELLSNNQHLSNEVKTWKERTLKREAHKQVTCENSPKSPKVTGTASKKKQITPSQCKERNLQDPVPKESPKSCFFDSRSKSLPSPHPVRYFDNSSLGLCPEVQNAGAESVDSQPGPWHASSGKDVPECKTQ
# Sequence of UniProt P68400 (P68400 whole entry, looked up): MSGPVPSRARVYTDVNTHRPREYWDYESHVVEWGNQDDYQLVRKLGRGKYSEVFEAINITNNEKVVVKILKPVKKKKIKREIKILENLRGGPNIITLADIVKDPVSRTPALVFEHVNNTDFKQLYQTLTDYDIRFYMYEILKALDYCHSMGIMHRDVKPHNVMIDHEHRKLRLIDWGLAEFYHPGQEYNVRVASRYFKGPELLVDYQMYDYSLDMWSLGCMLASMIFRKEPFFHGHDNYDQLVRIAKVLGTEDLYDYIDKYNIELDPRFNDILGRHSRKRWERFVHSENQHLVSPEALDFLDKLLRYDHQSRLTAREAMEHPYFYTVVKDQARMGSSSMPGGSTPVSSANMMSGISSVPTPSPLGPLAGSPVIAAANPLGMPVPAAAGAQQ
# Sequence of UniProt P09497 (P09497 whole entry, looked up): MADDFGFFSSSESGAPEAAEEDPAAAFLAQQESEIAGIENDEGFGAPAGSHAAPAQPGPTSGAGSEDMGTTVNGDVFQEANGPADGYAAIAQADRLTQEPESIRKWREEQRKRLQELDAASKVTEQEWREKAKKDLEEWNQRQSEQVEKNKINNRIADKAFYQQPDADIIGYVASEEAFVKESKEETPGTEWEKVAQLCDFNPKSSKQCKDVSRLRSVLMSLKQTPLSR
# Sequence of UniProt Q9UNS2 (Q9UNS2 whole entry, looked up): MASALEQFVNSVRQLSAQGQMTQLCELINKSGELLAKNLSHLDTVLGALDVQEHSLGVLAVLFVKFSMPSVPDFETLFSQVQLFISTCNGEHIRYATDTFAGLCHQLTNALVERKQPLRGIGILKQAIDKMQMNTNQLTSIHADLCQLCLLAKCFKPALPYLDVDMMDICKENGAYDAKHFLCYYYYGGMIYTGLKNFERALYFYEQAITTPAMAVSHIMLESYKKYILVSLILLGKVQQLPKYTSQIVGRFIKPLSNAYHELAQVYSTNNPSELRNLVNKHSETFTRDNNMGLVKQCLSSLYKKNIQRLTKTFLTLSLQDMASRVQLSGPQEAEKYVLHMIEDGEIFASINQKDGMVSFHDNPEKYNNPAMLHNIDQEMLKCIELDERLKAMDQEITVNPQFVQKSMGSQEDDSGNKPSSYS
# Sequence of UniProt Q9UBY8 (Q9UBY8 whole entry, looked up): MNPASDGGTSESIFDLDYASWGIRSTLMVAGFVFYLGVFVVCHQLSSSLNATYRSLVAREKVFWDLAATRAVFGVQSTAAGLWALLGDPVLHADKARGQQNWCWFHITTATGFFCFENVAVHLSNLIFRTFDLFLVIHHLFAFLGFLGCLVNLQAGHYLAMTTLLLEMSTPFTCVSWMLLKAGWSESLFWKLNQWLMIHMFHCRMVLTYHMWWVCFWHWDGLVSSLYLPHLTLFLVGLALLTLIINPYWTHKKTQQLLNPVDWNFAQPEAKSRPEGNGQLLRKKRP
# Sequence of UniProt Q5BKX5 (Q5BKX5 whole entry, looked up): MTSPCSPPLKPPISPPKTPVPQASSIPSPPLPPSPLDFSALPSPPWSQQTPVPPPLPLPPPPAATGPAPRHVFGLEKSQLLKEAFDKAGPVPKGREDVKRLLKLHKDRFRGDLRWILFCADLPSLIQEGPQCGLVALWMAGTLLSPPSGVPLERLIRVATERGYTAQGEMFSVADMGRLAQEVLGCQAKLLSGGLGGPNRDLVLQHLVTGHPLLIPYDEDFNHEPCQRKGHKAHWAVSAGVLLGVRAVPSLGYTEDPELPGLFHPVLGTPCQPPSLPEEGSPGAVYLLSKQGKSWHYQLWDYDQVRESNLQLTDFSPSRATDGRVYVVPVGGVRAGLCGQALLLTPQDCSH
Target,log2 fold change [1],log2 fold change [2],log2 fold change [3],log2 fold change [4],log2 fold change (entinostat),log2 fold change (vorinostat),log2 fold change (silmitasertib),log2 fold change [5],log2 fold change (citarinostat),log2 fold change [6],log2 fold change (entospletinib)
CCNC (UniProt P24863),-0.032,-0.105,-0.017,-0.033,0.04,-0.039,0.183,0.039,–,–,–
CENPE (UniProt Q02224),0.127,0.731,–,0.114,-0.153,-0.238,–,–,–,–,–
CSNK2A1 (UniProt P68400),-0.062,0.014,0.007,0.05,-0.015,0.046,–,-0.027,-0.013,-0.045,0.113
CLN5 (UniProt O75503),-0.133,-0.41,-0.858 (active),–,0.02,-0.087,0.192,-0.014,–,–,–
CCNDBP1 (UniProt O95273),0.046,-0.027,-0.091,0.069,-0.036,-0.069,0.087,–,0.05,-0.084,0.029
C9orf72 (UniProt Q96LT7),0.028,-0.041,-0.148,-0.009,-0.011,0.232,-0.067,-0.011,–,–,–
CMTM3 (UniProt Q96MX0),-0.056,-0.033,-0.08,0.072,-0.03,-0.087,0.009,0.096,-0.118,-0.189,0.043
COG2 (UniProt Q14746),-0.07,-0.513,-0.487,–,0.138,–,0.248,-0.031,0.101,0.34,-0.103
COPS3 isoform 2 (UniProt Q9UNS2),-0.129,-0.364,-0.005,-0.272,-0.007,-0.169,0,-0.597,-0.14,0.011,0.135
CASP9 (UniProt P55211),0.059,-0.234,–,-0.111,-0.098,0.045,–,-0.057,0.05,0.054,-0.211
CHPT1 (UniProt Q8WUD6),0,-0.039,-0.059,–,0.062,0.066,-0.042,-0.049,0.002,0.019,0.047
CSK (UniProt P41240),0.318 (active),-0.084,-0.156,-0.083,0.006,0.023,0.046,-0.048,0.03,-0.014,0.013
C22orf39 (UniProt Q6P5X5),0.093,-0.036,-0.106,–,0.037,–,0.016,0.089,–,–,–
CDKN1B (UniProt P46527),-0.154,0.178,0.017,-0.177,0.046,-0.01,-0.072,-0.01,–,–,–
CAV2 (UniProt P51636),-0.251,-0.041,0.027,–,-0.088,0.147,0.106,–,–,–,–
C15orf41 (UniProt Q9Y2V0),-0.076,-0.046,–,-0.061,-0.01,0.069,–,0.023,0.07,-0.007,0.032

Target,log2 fold change [1],log2 fold change [2],log2 fold change [3],log2 fold change [4],log2 fold change (entinostat),log2 fold change (vorinostat),log2 fold change (silmitasertib),log2 fold change [5],log2 fold change (citarinostat),log2 fold change [6],log2 fold change (entospletinib)
CAB39L (UniProt Q9H9S4),0.035,0.083,–,-0.162,-0.016,-0.197,–,-0.043,-0.093,-0.101,0.154
CRMP1 isoform 2 (UniProt Q14194),-0.121,0,–,-0.099,-0.055,0.193,–,–,–,–,–
CDK4 (UniProt P11802),0.015,-0.293,-0.074,0.02,-0.006,–,0.193,0.184,0.076,0.005,-0.069
C19orf54 (UniProt Q5BKX5),0.098,0.004,–,0.086,-0.111,-0.064,–,-0.05,-0.09,-0.121,0.17
CHST10 (UniProt O43529),0.059,0.023,-0.142,–,0.048,0.015,-0.059,-0.032,–,–,–
CDK1 (UniProt P06493),-0.036,0.004,-0.068,-0.047,0,0.05,–,-0.079,0.051,-0.032,-0.024
CLN8 (UniProt Q9UBY8),-0.062,-0.002,0.334,0,0.058,-0.061,0.075,–,0.064,-0.095,0.022
CCNT2 (UniProt O60583),-0.045,0.042,0.054,–,0.076,0.223,-0.06,-0.032,0.06,-0.089,-0.05
CRTC2 (UniProt Q53ET0),-0.814 (active),-0.001,-0.13,0.038,0.004,–,0.092,-0.125,-0.099,-0.143,-0.038
CHAF1A (UniProt Q13111),0.087,0.046,0.036,–,-0.141,0.121,-0.019,-0.167,0.005,-0.439 (active),-0.126
C1D (UniProt Q13901),0.187,0.322 (active),0,0.033,-0.012,0.116,0.072,0.003,0.067,0.008,-0.043
CCNB1 (UniProt P14635),-0.031,-0.015,-0.03,0.016,-0.002,0,-0.015,-0.076,0.031,-0.032,-0.015
COX17 (UniProt Q14061),-0.002,0.017,-0.088,0.052,0.048,-0.077,0.119,-0.141,–,–,–
CLTB (UniProt P09497),0.088,0.101,0.043,0.117,-0.076,0.003,-0.005,-0.043,-0.013,0.07,-0.025
CEP128 (UniProt Q6ZU80),-0.182,-0.029,0.095,-0.234,-0.112,–,-0.191,–,-0.087,-0.068,-0.064
CDC42SE1 (UniProt Q9NRR8),-0.244,0.055,-0.065,-0.002,-0.042,–,0.128,-0.065,-0.048,-0.103,0.141
